# Records with an inconclusive call do not appear. A call without a number means that no potency is given here. Active and inactive are the calls of the source. Calls follow the shape of the dose curve; as a rule, active = well fitted inhibition curve with a large enough effect; inconclusive = small, poorly fitted or top-dose-only effect; inactive = flat fitted curve, though single readings scatter.
# Legend:
# Test in all cases: qHTS profiling for inhibitors of Plasmodium falciparum proliferation (AID 504749); also: nearly all actives have a fitted effect of over 60% in size
# Conditions in all cases: P. falciparum in erythrocytes, SYBR Green DNA, 72 h; series mostly up to 28.7 µM
# [1] = system: CP217
# Summary of the method: (§1)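 P. falciparum-infected erythrocytes (0.3% parasitemia, 2.5% hematocrit final) were exposed to compounds for 72 h at 37 C in 5% CO2, then lysed with SYBR Green buffer overnight at room temperature; parasite DNA fluorescence was normalized to artemisinin and DMSO controls.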
# [2] = system: CP237
# Summary of the method: as §1
# [3] = system: CP238
# Summary of the method: as §1
# [4] = system: CP247
# Summary of the method: as §1
# [5] = system: CP250
# Summary of the method: as §1
# [6] = system: CP252
# Summary of the method: as §1
# [7] = system: CP256
# Summary of the method: as §1
# [8] = system: CP260
# Summary of the method: as §1
# [9] = system: CP262
# Summary of the method: as §1
# [10] = system: CP265
# Summary of the method: as §1
# [11] = system: CP268
# Summary of the method: as §1
# [12] = system: CP269
# Summary of the method: as §1
# [13] = system: CP286
# Summary of the method: as §1
# [14] = system: CP291
# Summary of the method: as §1
# [15] = system: CP305
# Summary of the method: as §1
# [16] = system: CP315
# Summary of the method: as §1
# [17] = system: CP325
# Summary of the method: as §1
# [18] = system: CP329
# Summary of the method: as §1
# [19] = system: CP266
# Summary of the method: as §1
# [20] = system: CP297
# Summary of the method: as §1
# Potency is read from the fitted curve at half-maximal effect.
SMILES,outcome [1],Potency [2],outcome [3],outcome [4],outcome [5],outcome [6],outcome [7],Potency [8],outcome [9],Potency [10],outcome [11],outcome [12],outcome [13],outcome [14],outcome [15],outcome [16],Potency [17],outcome [18],outcome [19],outcome [20]
CC(C)NC[C@H](O)COc1ccc(CC(N)=O)cc1,inactive,inactive,inactive,inactive,inactive,inactive,inactive,inactive,inactive,inactive,inactive,inactive,inactive,inactive,inactive,inactive,inactive,inactive,–,–
c1ccc(C2CN3CCSC3=N2)cc1 (configuration not stated),–,3.98 µM (active),–,–,–,–,–,10 µM (active),inactive,4.47 µM (active),–,–,–,–,–,inactive,16.9 µM (active),–,–,–
CCCCCCCCCCCCCCC[C@H](O)[C@H](N)CO,inactive,inactive,inactive,inactive,inactive,inactive,inactive,inactive,inactive,inactive,inactive,inactive,inactive,inactive,inactive,inactive,inactive,inactive,inactive,inactive
CCCCCCCCCCCCCCCCCCOC[C@H](COP(=O)([O-])OCC[N+](C)(C)C)OC,inactive,inactive,inactive,inactive,inactive,inactive,inactive,–,inactive,inactive,inactive,inactive,inactive,inactive,inactive,inactive,inactive,inactive,inactive,inactive
CC(O)C(O)[C@H]1CNc2nc(N)[nH]c(=O)c2N1 (some centres not stated),inactive,inactive,inactive,inactive,inactive,inactive,inactive,inactive,inactive,inactive,inactive,inactive,inactive,inactive,inactive,inactive,inactive,inactive,inactive,inactive
CN1C2CCC1CC(OC(c1ccccc1)c1ccccc1)C2 (configuration not stated),–,–,inactive,–,–,–,–,–,–,inactive,–,–,–,–,–,inactive,–,inactive,–,–
